Measured values reported in PubChem BioAssay AID1159580 (chemical genetic matrix, 2015).
Hit rate of the full screen: of about 5,500 compounds, about 2,000 (36%) were called active. Not shown: some 18% with an inconclusive outcome. No stated cut-off is given here; in the data, active means normalized growth mostly below about 0.91 (no sharp cut-off); inconclusive means no clear call, values can overlap the other calls; inactive means mostly above about 0.92. The list shows a part of the results.

Experiment: chemical genetic growth profiling, strain panel (AID 1159580);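 further: tested at 20 µM; growth read once vehicle control cultures reached saturation at 30 °C; 1 = growth at the plate median or of vehicle wells; lower values mean less growth of the strain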
Conditions: S. cerevisiae deletion strains, growth OD

Measured: normalized growth

Fc1ccc(C(OCCCc2cnc[nH]2)c2ccc(F)cc2)cc1
inactive: locus YAL040C, strain CLN3, active compounds read low 1.01 | locus YCL061C, strain MRC1 (second series), active compounds read low 1 | locus YDR363W, strain ESC2, active compounds read low 0.979 | locus YER002W, strain NOP16, active compounds read low 1.04 | locus YGR229C, strain SMI1, active compounds read low 1.02 | locus YMR263W, strain SAP30, active compounds read low 1.01 | locus YNL175C, strain NOP13, active compounds read low 1.01 | locus YNL197C, strain WHI3, active compounds read low 1.01 | locus YNL224C, strain SQS1, active compounds read low 1.02 | locus YNL322C, strain KRE1, active compounds read low 1.03 | locus YOR083W, strain WHI5 (second series), active compounds read low 1.03 | locus YPL241C, strain CIN2, active compounds read low 1.01
